Assay outcomes (PubChem)
CHT block – human CHT choline transport inhibition. CHT-expressing cells, membrane potential dye, choline response; active compounds read low. B-score at 10 µM. 0.86% of 310,000 active. AID 488975;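 active = B-score over 3 SD under the library average, and starting fluorescence ratio not unusually high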;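 note: choline stimulus applied at its EC90 after an EC20 pre-addition; B-score computed on integrated fluorescence ratio after choline addition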
CHT allo act – allosterically activates the human high affinity choline transporter. CHT-expressing cells, membrane potential dye, choline EC20; active compounds read high; LV-AA mutant CHT in HEK293 cells. Q9GZV3. B-score at 10 µM. AID 488977. 0.49% of 310,000 active;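 active = initial fluorescence not abnormally high and integrated response B-score, plate-corrected, over 3 SD above library mean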
ANO1 block – blocks the mouse calcium-activated chloride channel TMEM16A; Q8BHY3; HEK293 TMEM16A/YFP iodide influx fluorescence, ionomycin; normalized B-score (activity score, 25-100; higher = stronger inhibition) at 10 µM; 1.2% of 310,000 active; AID 588511;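 active = ratio plate-corrected score three or more library SD toward inhibition, starting fluorescence score within five deviations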;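 note: score derived from kinetic fluorescence span divided by baseline fluorescence per well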
TMEM16A act – activates or potentiates the mouse TMEM16A chloride channel. Q8BHY3. HEK293 TMEM16A/YFP-H148Q/I152L, iodide quench fluorescence; active compounds read low. B-score at 10 µM. 0.3% of 340,000 active;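 active = fluorescence-ratio B-score plate-corrected deviation score at least 3 library SD below zero, with starting fluorescence score within 5 deviations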;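 note: channel opened by trigger with iodide after compound preincubation; score built on the fluorescence ratio of max minus min over baseline; more negative score means more quench and so TMEM16A activation or potentiation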
Rce1 inh – inhibitors of yeast Ras-converting enzyme; yeast membranes, quenched prenylated peptide cleavage fluorescence; 0.27% of 290,000 active; Q03530; calls only;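 active = fall in fluorescence gain of 50% or more versus controls, with final raw signal at or below 3038400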;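 note: plate controls were neutral control wells for no effect and wells lacking membranes for full effect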
Kir21 block – blocks the mouse Kir2.1 inward-rectifier potassium channel | B-score at 10 µM | 0.85% of 310,000 active | HEK293-Kir2.1, FluxOR thallium flux fluorescence; active compounds read low | P35561 | AID 1672;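 active = fluorescence ratio B-score at or below minus 3 SD of library scores, with starting-brightness B-score within 2 SD, cut at about -4.2 in these data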;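 note: channel flux triggered by added potassium and thallium sulfate stimulus; B-score of peak minus minimum fluorescence over baseline after thallium stimulus; more negative B-score means stronger Kir2.1 block with less thallium influx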
Target sequence (P35561 whole entry, looked up): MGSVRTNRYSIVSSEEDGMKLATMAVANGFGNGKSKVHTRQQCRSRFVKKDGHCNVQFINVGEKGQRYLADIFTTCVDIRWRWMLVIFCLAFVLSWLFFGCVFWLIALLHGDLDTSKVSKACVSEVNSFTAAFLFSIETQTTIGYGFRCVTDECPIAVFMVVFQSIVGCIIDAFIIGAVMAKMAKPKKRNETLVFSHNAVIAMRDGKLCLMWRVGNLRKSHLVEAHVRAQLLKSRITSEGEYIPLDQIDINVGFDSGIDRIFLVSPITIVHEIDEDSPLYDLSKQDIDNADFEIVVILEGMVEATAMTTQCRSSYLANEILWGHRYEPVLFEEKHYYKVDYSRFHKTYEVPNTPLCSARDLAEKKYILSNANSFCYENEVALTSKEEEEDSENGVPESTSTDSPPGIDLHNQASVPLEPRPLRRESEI
TMEM16A reconf – TMEM16A (mouse) chloride channel inhibition, re-confirmation; shares compounds with ANO1 block; HEK293 TMEM16A/YFP-H148Q, iodide quench fluorescence; ionomycin added to raise cell calcium; inhibition, % at 10 µM; 39% of 2,300 active;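 active = mean duplicate percent inhibition, scaled so buffer wells are 0 and the reference blocker 100, over three buffer SD above buffer mean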
HEK293 Ca mobil – alters calcium mobilization in TMEM16A HEK293 cells, counter-screen | shares compounds with ANO1 block | TMEM16A/YFP HEK293, Fluo4 calcium mobilization | calcium response (% of ionomycin), % at 10 µM | 2% of 2,300 active | AID 652231;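 active = duplicate-averaged calcium signal over 20% of the ionomycin maximum, relative to buffer baseline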;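 note: each well's signal is peak minus trough fluorescence divided by its pre-addition baseline; 0% = buffer wells and 100% = ionomycin wells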
YFP-HEK293 quench – acts in parental YFP-HEK293 cells lacking TMEM16A, counter-screen; shares compounds with ANO1 block; iodide YFP quench, ionomycin; YFP ratio F(max-min)/F0 at 10 µM; 2,300 tested, under 10 active;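 active = yellow fluorescent protein signal ratio exceeding the buffer control mean by over 5 SD of those controls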;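 note: ratio is mean of duplicate wells from kinetic YFP trace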
ClC-1 rat inh – blocks the rat ClC-1 voltage-dependent chloride channel. shares compounds with ANO1 block. CHO ClC-1-YFP, iodide influx fluorescence quench; iodide control reads 0, buffer control 100. AID 652236. 2,300 tested, under 10 active. ratio percent, % at 10 µM;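 active = duplicate-mean ratio percent above the mean of iodide-only control wells, which defines zero, plus 5 of their SD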;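 note: higher percent means stronger block of ClC-1 iodide influx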
The depositor's hits bear a star; i = inactive; . = not tested or not shown. An excerpt weighted towards active compounds, which were near 3.2% of everything screened.

SMILES	CHT block	CHT allo act	ANO1 block	TMEM16A act	Rce1 inh	Kir21 block	TMEM16A reconf	HEK293 Ca mobil	YFP-HEK293 quench	ClC-1 rat inh
CCc1nnc(NS(=O)(=O)c2ccc(NC(=O)OC)cc2)s1	i	i	i	i	i	0	.	.	.	.
CC(C)OC(=O)c1c(NS(=O)(=O)c2ccccc2)sc2c1CCCC2	i	i	100*	i	.	-0.65	71.5%*	i	-0.866	-3.5
CCOc1ccc(CNC(=O)CCC(=O)n2ncc3ccc(Cl)cc32)cc1	i	i	i	i	i	-1.02	.	.	.	.
CC(C(=O)O/N=C(\N)c1cccnc1)c1ccc([N+](=O)[O-])cc1 (configuration not stated)	i	i	i	i	i	1.75	.	.	.	.
N/C(=N\OC(=O)c1ccc(Cl)cc1Cl)c1ccncc1	i	i	i	i	i	0.04	.	.	.	.
CCCCNC(=O)c1ccc(N2CCOCC2)c(NS(=O)(=O)c2ccc(OC)cc2)c1	i	i	i	i	i	-0.21	.	.	.	.
CCCc1ccc(C(=O)NC(=O)c2ccccc2O)cc1	i	i	100*	i	i	-0.51	34.5%*	21.5%*	-0.731	-5.0
Nc1nc(SCc2ccccc2[N+](=O)[O-])c2ncn(Cc3ccccc3)c2n1	.	.	.	i	.	.	.	.	.	.
S=C(Nc1ccc(Br)cc1)N1CCN(c2ccccn2)CC1	i	i	i	i	i	1.12	.	.	.	.
COc1cccc(CN2CC(C(=O)NCCC3=CCCCC3)CCC2=O)c1 (configuration not stated)	i	i	i	i	i	-0.87	.	.	.	.
O=C(Nc1cccc(S(=O)(=O)Nc2ccccc2F)c1)c1ccc2ccccc2n1	i	i	100*	i	i	0.62	i	i	-0.926	-5.0
NNC(=O)c1ncoc1-c1ccc(Cl)cc1	i	i	i	i	i	0.27	.	.	.	.
CCOc1cc(C(=S)N2CCC(O)CC2)ccc1OS(=O)(=O)c1ccc(Br)cc1	i	i	25*	i	.	-0.27	i	i	-1.21	-11.0
CCOc1ccc(-n2c(=S)sc3c(=O)[nH]c(SCC(=O)C(C)(C)C)nc32)cc1	i	i	100*	i	i	1.54	33.5%*	i	-0.981	-17.0
CCc1ccc(S(=O)(=O)/N=C2\C=C(Nc3ccc(C(=O)O)cc3)C(=O)c3ccccc32)cc1	-7.23*	i	100*	i	i	0.11	23.0%*	i	-0.768	-8.5
Cc1ccc(O)c(-c2cc(C(F)(F)F)[nH]n2)c1	i	i	100*	i	i	2.36	56.5%*	i	-1.16	-28.0
O=C(O)CCNS(=O)(=O)c1ccc2ccccc2c1	i	i	100*	i	i	-0.98	i	i	-0.94	-4.5
COc1cc2c(cc1OC)C(c1ccccc1[N+](=O)[O-])N(C(C)=O)CC2 (configuration not stated)	i	i	i	i	i	-0.58	.	.	.	.
O=C(COC(=O)CCS(=O)(=O)c1ccccc1)NC(=O)c1ccc(OC(F)F)cc1	i	i	i	i	i	0.67	.	.	.	.
COc1cc(OC)c(NC(=O)c2sc3ncn(CC(=O)N4CCN(c5ccccn5)CC4)c(=O)c3c2C)cc1Cl	i	i	i	i	i	-0.49	.	.	.	.
N#CC1=C(N)Oc2c(ccc3cccnc23)C1c1cccnc1 (configuration not stated)	i	i	i	i	i	0.66	.	.	.	.
